“And” between values parts separate entries of the source, which are not always exact repeats. Identical values can stand only once. The whole screen tested about 5,500 compounds, of which about 2,000 (36%) were called active. Not shown: some 18% with an inconclusive outcome. Cut-off read from the data, not from the text of the source: active = normalized growth mostly below about 0.91 (no sharp cut-off); inconclusive = no clear call, values can overlap the other calls; inactive = mostly above about 0.92. The list shows a part of the results.
Experiment: chemical genetic growth profiling, strain panel (AID 1159580);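 note: tested at 20 µM; growth read once vehicle control cultures reached saturation at 30 °C; 1 = growth at the plate median or of vehicle wells; lower values mean less growth of the strain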
Details: S. cerevisiae deletion strains, growth OD

Measured: normalized growth

CC1(C)C2CC(=O)[C@]3(C)C(CC[C@@]4(C)[C@H](c5ccoc5)OC(=O)C5OC543)[C@@]2(C)[C@@H](O)C[C@H]1O (stereo not given in full)
inactive: locus YAL021C, strain ccr4, active compounds read low 0.987 | locus YAL026C, strain drs2, active compounds read low 1.01 | locus YAL030W, strain snc1, active compounds read low 1 | locus YBL061C, strain skt5, active compounds read low 1.01 | locus YBR009C, strain hhf1, active compounds read low 1.02 | locus YBR021W, strain FUR4, active compounds read low 1 | locus YBR023C, strain chs3, active compounds read low 1.01 | locus YBR171W, strain sec66, active compounds read low 1.03 | locus YBR229C, strain ROT2, active compounds read low 1.01 | locus YBR231C, strain swc5, active compounds read low 1.01 | locus YBR279W, strain paf1, active compounds read low 1 | locus YCL011C, strain gbp2, active compounds read low 1.01 | locus YCL016C, strain dcc1, active compounds read low 1.01 | locus YCL029C, strain bik1, active compounds read low 1.02 | locus YCL069W, strain vba3, active compounds read low 1.02 | locus YCR088W, strain abp1, active compounds read low 1.01 | locus YDL005C, strain med2, active compounds read low 1 | locus YDL035C, strain GPR1, active compounds read low 1.08 | locus YDL040C, strain nat1, active compounds read low 1 | locus YDL074C, strain BRE1, active compounds read low 1.09 | locus YDL101C, strain DUN1, active compounds read low 1.02 | locus YDL134C, strain PPH21, active compounds read low 1.04 | locus YDL185W, strain tfp1, active compounds read low 0.996 | locus YDL192W, strain arf1, active compounds read low 1.01 | locus YDR001C, strain nth1, active compounds read low 1 | locus YDR069C, strain doa4, active compounds read low 0.995 | locus YDR101C, strain arx1, active compounds read low 0.98 | locus YDR137W, strain rgp1, active compounds read low 1.02 | locus YDR159W, strain sac3, active compounds read low 1.03 | locus YDR162C, strain NBP2, active compounds read low 1.05 | locus YDR195W, strain ref2 0.968 | locus YDR297W, strain sur2, active compounds read low 1.01 | locus YDR318W, strain mcm21, active compounds read low 1 | locus YDR334W, strain swr1, active compounds read low 1 | locus YDR335W, strain msn5, active compounds read low 1.01 | locus YDR388W, active compounds read low 0.976 | locus YDR392W, strain spt3, active compounds read low 1.01 | locus YDR502C, strain sam2, active compounds read low 1.01 | locus YEL003W, strain gim4, active compounds read low 1.01 | locus YEL037C, strain rad23, active compounds read low 1 | locus YEL061C, strain CIN8 (second series), active compounds read low 0.994 | locus YER015W, strain faa2, active compounds read low 0.997 | locus YER016W, strain bim1, active compounds read low 1.01 | locus YER110C, active compounds read low 0.988 | locus YER111C, strain swi4, active compounds read low 1.01 | locus YER155C, strain BEM2 (second series), active compounds read low 1.02 | locus YER155C, strain BEM2, active compounds read low 1 | locus YER167W, strain BCK2, active compounds read low 1.01 | locus YFR010W, strain ubp6, active compounds read low 0.994 | locus YGL078C, strain dbp3, active compounds read low 0.987 | locus YGL086W, strain mad1, active compounds read low 1 | locus YGL167C, strain pmr1, active compounds read low 1 | locus YGL173C, strain kem1, active compounds read low 1.01 | locus YGL227W, strain vid30, active compounds read low 1.03 | locus YGL240W, strain doc1, active compounds read low 1.01 | locus YGL248W, strain PDE1, active compounds read low 1.06 | locus YGL253W, strain hxk2, active compounds read low 1 | locus YGR078C, strain PAC10, active compounds read low 1.05 | locus YGR135W, strain pre9, active compounds read low 1 | locus YGR252W, strain gcn5, active compounds read low 0.913 | locus YHR013C, strain ard1, active compounds read low 1.02 | locus YHR027C, strain rpn1, active compounds read low 0.985 | locus YHR030C, strain SLT2, active compounds read low 1.02 and 1.04 | locus YHR079C, strain IRE1 (second series), active compounds read low 0.985 | locus YHR079C, strain IRE1, active compounds read low 1.03 | locus YHR094C, strain hxt1, active compounds read low 0.982 | locus YHR129C, strain ARP1, active compounds read low 1.03 | locus YHR142W, strain chs7, active compounds read low 0.989 | locus YHR200W, strain rpn10, active compounds read low 0.996 | locus YIL066C, strain RNR3, active compounds read low 1.02 | locus YIL073C, strain SPO22, active compounds read low 1.12 | locus YIL125W, strain kgd1, active compounds read low 0.992 | locus YIR030C, strain dcg1, active compounds read low 0.985 | locus YJL092W, strain hpr5, active compounds read low 1 | locus YJL095W, strain BCK1 (second series), active compounds read low 1.02 | locus YJL095W, strain BCK1, active compounds read low 1.07 and 1.01 | locus YJL115W, strain asf1, active compounds read low 0.999 | locus YJL129C, strain trk1, active compounds read low 1.02 | locus YJL134W, strain LCB3, active compounds read low 1.01 | locus YJL154C, strain vps35, active compounds read low 0.999 | locus YJL164C, strain tpk1, active compounds read low 1.01 | locus YJL166W, strain qcr8, active compounds read low 1.01 | locus YJL168C, strain set2, active compounds read low 1 | locus YJL187C, strain SWE1 (second series), active compounds read low 1.03 | locus YJL187C, strain SWE1, active compounds read low 1.01 | locus YJR066W, strain TOR1, active compounds read low 0.964 | locus YKL009W, strain mrt4, active compounds read low 0.998 | locus YKL068W, active compounds read low 0.984 | locus YKL085W, strain MDH1 (second series), active compounds read low 0.989 | locus YKL085W, strain MDH1, active compounds read low 0.989 | locus YKL160W, strain elf1, active compounds read low 1.02 | locus YKL190W, strain CNB1, active compounds read low 1.01 | locus YKR001C, strain vps1, active compounds read low 0.997 | locus YKR026C, strain gcn3, active compounds read low 1.01 | locus YKR091W, strain srl3, active compounds read low 1.01 | locus YLL001W, strain dnm1, active compounds read low 0.999 | locus YLL026W, active compounds read low 1 | locus YLL041C, strain sdh2, active compounds read low 0.997 | locus YLR027C, strain aat2, active compounds read low 1.01 | locus YLR039C, strain RIC1, active compounds read low 1.17 | locus YLR058C, strain SHM2, active compounds read low 1.03 | locus YLR102C, strain apc9, active compounds read low 0.989 | locus YLR113W, strain HOG1, active compounds read low 0.988 | locus YLR221C, strain rsa3, active compounds read low 1.01 | locus YLR258W, strain gsy2, active compounds read low 1.01 | locus YLR262C, strain YPT6 (second series), active compounds read low 1.01 | locus YLR268W, strain sec22, active compounds read low 1.02 | locus YLR320W, strain mms22, active compounds read low 1 | locus YLR342W, strain FKS1 (second series), active compounds read low 1.04 | locus YLR342W, strain FKS1, active compounds read low 1.02 | locus YLR357W, strain rsc2, active compounds read low 1.01 | locus YLR370C, strain arc18, active compounds read low 0.996 | locus YLR371W, strain rom2, active compounds read low 0.992 | locus YLR384C, strain iki3, active compounds read low 0.99 | locus YLR418C, strain cdc73, active compounds read low 0.974 | locus YML016C, strain PPZ1, active compounds read low 1.01 | locus YML032C, strain rad52, active compounds read low 0.986 | locus YML120C, strain ndi1, active compounds read low 1.01 | locus YML124C, strain tub3, active compounds read low 0.992 | locus YMR058W, strain fet3, active compounds read low 1 | locus YMR078C, strain ctf18, active compounds read low 0.988 | locus YMR125W, strain sto1, active compounds read low 1.01 | locus YMR129W, active compounds read low 1 | locus YMR205C, strain PFK2, active compounds read low 1.03 | locus YMR223W, strain ubp8, active compounds read low 0.985 | locus YMR231W, strain pep5, active compounds read low 1.01 | locus YMR263W, strain SAP30, active compounds read low 1.01 | locus YMR307W, strain GAS1, active compounds read low 1.15 | locus YNL067W, strain RPL9B, active compounds read low 1.02 | locus YNL071W, strain lat1, active compounds read low 1 | locus YNL153C, strain GIM3, active compounds read low 1.06 | locus YNL183C, strain NPR1, active compounds read low 0.967 | locus YNL209W, strain ssb2, active compounds read low 0.997 | locus YNL233W, strain BNI4, active compounds read low 1.06 | locus YNL248C, strain rpa49, active compounds read low 1 | locus YNL250W, strain rad50, active compounds read low 1.03 | locus YNL271C, strain bni1, active compounds read low 0.968 | locus YNL298W, strain CLA4, active compounds read low 0.991 | locus YNL307C, strain MCK1, active compounds read low 0.987 | locus YNL322C, strain KRE1 (second series), active compounds read low 1.03 | locus YNR049C, strain mso1, active compounds read low 0.997 | locus YNR052C, strain pop2, active compounds read low 0.975 | locus YOL012C, strain htz1 1.54 | locus YOL147C, strain pex11, active compounds read low 0.982 | locus YOR001W, strain rrp6, active compounds read low 1.01 | locus YOR061W, strain CKA2, active compounds read low 1.01 | locus YOR069W, strain VPS5, active compounds read low 1.01 | locus YOR070C, strain gyp1, active compounds read low 1 | locus YOR080W, strain dia2, active compounds read low 0.999 | locus YOR083W, strain WHI5, active compounds read low 1.02 | locus YOR106W, strain vam3, active compounds read low 1.01 | locus YOR136W, strain idh2, active compounds read low 0.986 | locus YOR144C, strain elg1, active compounds read low 0.979 | locus YOR184W, strain ser1, active compounds read low 1.01 | locus YOR231W, strain MKK1, active compounds read low 1.03 | locus YOR265W, strain rbl2, active compounds read low 0.983 | locus YOR270C, strain vph1, active compounds read low 0.904 | locus YOR290C, strain snf2, active compounds read low 1.02 | locus YOR316C, strain cot1, active compounds read low 0.979 | locus YPL051W, strain arl3, active compounds read low 0.994 | locus YPL078C, strain atp4, active compounds read low 1.03 | locus YPL106C, strain sse1, active compounds read low 1.02 | locus YPL240C, strain hsp82, active compounds read low 1 | locus YPL241C, strain CIN2, active compounds read low 1.02 | locus YPL256C, strain CLN2, active compounds read low 1.03 | locus YPR119W, strain clb2, active compounds read low 0.978 | locus YPR141C, strain kar3, active compounds read low 0.99 | locus YPR163C, strain tif3, active compounds read low 0.997 | locus YPR167C, strain met16, active compounds read low 1 | strain wtn01, active compounds read low 1

— PubChem BioAssay AID1159580 (chemical genetic matrix, 2015)
